RORg inh: qHTS for inhibitors of ROR gamma transcriptional activity. AID 2551, 2010. actives 5.4% (n = 310,000). Potency, µM (series often up to 53.6 µM), for inactives: top-dose activity change, negative = inhibition, actives largely listed as inhibitors. Drosophila S2 Gal4-RORgamma UAS-luciferase reporter, 20 h; also: potency is read from the fitted curve at half-maximal effect; % is scaled to controls: 0 for no effect and ±100 for the full control effect; nearly all actives have a fitted effect of over 60% in size
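ROR gamma transcriptional activity was tracked as Gal4-UAS luciferase output in stably transfected Drosophila Schneider cells, with compound added 1 hr before 700 uM copper sulfate induction and a 20 hr ambient-temperature incubation.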
Giardia killer: Small Molecules that selectively kill Giardia lamblia: qHTS; Giardia lamblia trophozoite viability; activity change, % at 7.66 µM, hits read low; actives 0.15% (n = 340,000); AID 540267, 2011; in the data active = activity change below about -80%; inconclusive = between about -30% and that limit;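 also: parasites exposed to compound for two days anaerobically before the ATP read; % is scaled to controls: 0 for no effect and ±100 for the full control effect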
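Compounds were tested on trophozoites seeded at 100 cells/well and held 48 hrs at 37 deg C anaerobically. An ATP-based luminescent kit measured the remaining live cells.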
ERG-DNA inh: qHTS for Small Molecule Inhibitors of the ERG Ets/DNA interaction. Transcriptional regulator ERG (Homo sapiens), P11308. fluorescence polarization, His-ERG Ets domain / labelled DNA. Potency, µM (top dose mostly 76.9 µM), inactives show at the highest dose FP activity, negative = inhibition, most hits filed as inhibitors. actives 0.028% (n = 370,000); active = well fitted inhibition curve with a large enough effect in the polarisation, with a control signal flat; inconclusive = small, poorly fitted or top-dose-only effect, or effect the other way, or a change in a side signal; inactive = no such curve, though single readings can be large or run the other way; the % refers to the polarisation;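 also: polarization taken with two DNA probes labelled with fluorescein and Texas red; potency is read from the fitted curve at half-maximal effect; % of control where 0% means no effect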
Target sequence (P11308 whole entry, looked up, the tested form may be a part): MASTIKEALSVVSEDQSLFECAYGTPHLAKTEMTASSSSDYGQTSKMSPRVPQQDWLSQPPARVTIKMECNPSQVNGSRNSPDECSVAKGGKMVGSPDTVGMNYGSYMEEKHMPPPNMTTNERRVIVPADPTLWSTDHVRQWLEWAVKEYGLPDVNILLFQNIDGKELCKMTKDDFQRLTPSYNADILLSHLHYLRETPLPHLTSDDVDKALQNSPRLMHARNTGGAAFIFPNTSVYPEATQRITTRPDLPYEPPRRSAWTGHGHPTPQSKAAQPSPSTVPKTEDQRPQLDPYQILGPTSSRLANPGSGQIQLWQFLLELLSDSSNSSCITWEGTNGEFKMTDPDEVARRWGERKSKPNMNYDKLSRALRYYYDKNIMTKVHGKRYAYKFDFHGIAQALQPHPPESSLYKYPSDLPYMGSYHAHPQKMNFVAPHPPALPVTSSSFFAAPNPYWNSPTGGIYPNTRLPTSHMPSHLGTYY
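His-tagged ERG Ets domain (1 uM in the protein solution; 300mM KCl, 50mM Tris-HCl, 1mM EDTA, 1mM DTT, pH 7.5) received compound, then a probe mix of 5 nM fluorescein-DNA and 100nM Texas-615-DNA. Fluorescence polarization was read for both dyes.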
Integrin act MD: qHTS for Activators of Integrin-Mediated Alleviation for Muscular Dystrophy; actives 0.064% (n = 350,000); alpha7betagal myoblasts, beta-gal FDG fluorescence, 48 h; Potency, µM (highest dose often 38.3 µM), inactives show at the highest dose activation, usual class: activators;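 also: potency is read from the fitted curve at half-maximal effect; 100% = response of the positive control SU9516; nearly all actives have a fitted effect of over 60% in size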
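Alpha7betagal+/- myoblasts (passage 13) were plated 16-24 hr, then exposed to compounds (1:260 dilution of DMSO stock) for 48 hours at 37C. After MPER lysis, β-galactosidase reporter activity was read as FDG fluorescence (ex 480/em 540) after 30 minutes.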
Gal4-VP16 FLuc: VP16 counterscreen qHTS for inhibitors of ROR gamma transcriptional activity. Drosophila S2 Gal4-VP16 UAS-luciferase, luminescence, 20 h. Potency, µM (highest dose often 53.6 µM), inactives show at the highest dose activity, negative = inhibition, most hits filed as inhibitors. actives 3.5% (n = 310,000). AID 2546, 2010;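 also: Gal4-VP16 expression switched on by copper sulfate through the metallothionein promoter; potency is read from the fitted curve at half-maximal effect; % is scaled to controls: 0 for no effect and ±100 for the full control effect; nearly all actives have a fitted effect of over 50% in size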
The depositor's hits bear a star; [ ] = another dose, or the depositor's remark. The entries come from a sample that favours hits as a whole. Unless noted, calls follow the shape of the dose curve; as a rule, active = well fitted curve in the direction sought with a large enough effect; inconclusive = small, poorly fitted or top-dose-only effect, or another doubt; inactive = no such curve, though single readings can be large; an effect the other way counts as inactive or inconclusive.

Results for COc1ccc(-c2ccc(CCC(=O)O)n2-c2ccc(Cl)cc2C)cc1 ?
ERG-DNA inh: -5%

How did Cc1ccc(Cl)cc1NC(=S)NN do in these assays?
RORg inh: 8.9µM*; Giardia killer: -17; ERG-DNA inh: 0%; Integrin act MD: inconclusive; Gal4-VP16 FLuc: inconclusive

How did Cc1ccc(C(=O)NN2C(=O)/C(=C/c3cn(C)c4ccccc34)SC2=S)cc1 do in these assays?
RORg inh: 10%; Giardia killer: inconclusive; ERG-DNA inh: 2%; Integrin act MD: 2%; Gal4-VP16 FLuc: -14%

How did Cc1cccc(-c2ocnc2C(=O)Nc2ccccc2NC(=O)c2ccccn2)c1 do in these assays?
RORg inh: 0.56µM*; Giardia killer: -5; ERG-DNA inh: -3%; Integrin act MD: -68%; Gal4-VP16 FLuc: 8.9µM*

How did CN1CC(=O)NC1=NC(=O)C12CC3CC(CC(C3)C1)C2 do in these assays?
RORg inh: 2.2µM*; Giardia killer: -15; ERG-DNA inh: 0%; Integrin act MD: -21%; Gal4-VP16 FLuc: 4µM*

Results for CCC(C)NC(=S)NNC(=O)c1ccc(C(C)(C)C)cc1 (centres undefined) ?
RORg inh: 10µM*; Giardia killer: -5; ERG-DNA inh: -1%; Integrin act MD: -18%; Gal4-VP16 FLuc: 8.9µM*

Results for N#Cc1c(N)nc(SCc2ccccn2)c(C#N)c1-c1cccs1 ?
RORg inh: 13µM*; Giardia killer: 15; ERG-DNA inh: 4%; Integrin act MD: -20%[7.66 µM]; Gal4-VP16 FLuc: -15%

Results for COc1ccc(CCNC(=S)NC(=O)c2ccccc2)cc1C ?
RORg inh: 10µM*; Giardia killer: -1; ERG-DNA inh: -1%; Integrin act MD: inconclusive; Gal4-VP16 FLuc: inconclusive

Results for Cc1nn(-c2nc3ccccc3[nH]2)c(N)c1-c1ccc(Cl)cc1 ?
RORg inh: 1.3µM*; Giardia killer: -4; ERG-DNA inh: 0%; Integrin act MD: -32%; Gal4-VP16 FLuc: 3.2µM*

Results for CC(=O)C1=C(C)NC(SCC(=O)c2ccc(C)cc2)=C(C#N)C1c1ccco1 (centres undefined) ?
RORg inh: inconclusive; Gal4-VP16 FLuc: 2.8µM*

Results for O=C1OC2(CCCCC2)CC2=C1C1O[C@](CCCCN3C(=O)c4ccccc4C3=O)(Cc3ccccc31)O2 ?
RORg inh: -6%[10 µM]; Gal4-VP16 FLuc: -6%[10 µM]

Results for CCOC(=O)c1c(-c2ccc(C)o2)csc1NC(=O)COC(=O)c1cccs1 ?
RORg inh: inconclusive; Giardia killer: 28; ERG-DNA inh: -21%; Integrin act MD: 13%; Gal4-VP16 FLuc: 20µM*

How did COc1ccccc1NS(=O)(=O)c1cccc(C(=O)N/N=C/c2ccc3c(c2)OCCO3)c1 do in these assays?
RORg inh: -7%; Giardia killer: -19; ERG-DNA inh: 5%; Integrin act MD: 18%; Gal4-VP16 FLuc: -5%

How did COc1ccc(/C=N/NC(=O)CCn2cnc(-c3ccccc3)c2-c2ccccc2)cc1OC do in these assays?
RORg inh: inconclusive; Giardia killer: -21; ERG-DNA inh: 2%; Integrin act MD: -19%; Gal4-VP16 FLuc: 13µM*

How did CCOc1ccc(NC(=O)c2cc(=O)c3ccc(C)c(C)c3o2)cc1 do in these assays?
ERG-DNA inh: 3%

Results for COc1cccc(-n2cc(CN(C)Cc3nc(Cc4cccc(F)c4)no3)cn2)c1 ?
RORg inh: 0%; Giardia killer: 3; ERG-DNA inh: 3%; Integrin act MD: 0%; Gal4-VP16 FLuc: 3%

Results for O=C(N/N=C/c1cccc(Oc2ccccc2)c1)c1ccncc1 ?
RORg inh: inconclusive; Giardia killer: 3; ERG-DNA inh: 0%; Integrin act MD: 0%; Gal4-VP16 FLuc: inconclusive

How did CCC(C(=O)OCC(=O)N(CCOC)c1c(N)n(Cc2ccccc2)c(=O)[nH]c1=O)c1ccccc1 (centres undefined) do in these assays?
RORg inh: 27%; Giardia killer: -3; ERG-DNA inh: -1%; Integrin act MD: -15%; Gal4-VP16 FLuc: -2%

Results for COc1ccc(CCNC(=S)NCc2cccs2)cc1OC ?
RORg inh: inconclusive; Giardia killer: -13; ERG-DNA inh: 3%; Integrin act MD: 10%; Gal4-VP16 FLuc: 0%

Results for Cc1cc(Cl)ccc1NC(=S)NC1CCCC1 ?
RORg inh: 2.2µM*; Giardia killer: 22; ERG-DNA inh: 16%; Integrin act MD: 2%; Gal4-VP16 FLuc: 14µM*

How did CC1=NN(C(=O)c2ccccc2Cl)C(O)(c2cccnc2)C1 (centres undefined) do in these assays?
RORg inh: inconclusive; Giardia killer: 6; ERG-DNA inh: 3%; Integrin act MD: 36%; Gal4-VP16 FLuc: inconclusive

What do the screens show for `Cc1oc(-c2ccc3c(c2)OCCO3)cc1C(=O)O`?
RORg inh: 0.89µM*; Giardia killer: -11; ERG-DNA inh: 0%; Integrin act MD: -15%; Gal4-VP16 FLuc: 1.4µM*

How did CC(=O)Nc1ccc(S(=O)(=O)NCc2ccc3c(c2)cc(C)n3C)cc1 do in these assays?
RORg inh: -8%; Giardia killer: -3; ERG-DNA inh: 14µM*; Integrin act MD: -16%; Gal4-VP16 FLuc: 8%

How did Cc1ccc(C(=O)N2CCN(c3ccc(NC(=S)NC(=O)c4cccs4)cc3)CC2)cc1 do in these assays?
RORg inh: 7.1µM*; Giardia killer: -13; ERG-DNA inh: 8%; Integrin act MD: 13%; Gal4-VP16 FLuc: 11µM*

How did N#CCCN(Cc1cccnc1)C(=S)NC(=O)c1ccccc1 do in these assays?
Giardia killer: -1; ERG-DNA inh: 9%; Integrin act MD: -8%

How did C=CCOC(=O)c1sc(NC(=O)c2ccc(OC)cc2)nc1C do in these assays?
RORg inh: 6.3µM*; Giardia killer: -3; ERG-DNA inh: -1%; Integrin act MD: 7%; Gal4-VP16 FLuc: -13%

Results for COc1ccc(Cl)cc1NC(=O)NCCn1c(=O)oc2ccc(C)cc21 ?
ERG-DNA inh: 6%

Results for CC1=CC(=O)C=C(C)C1=NOc1ccccc1[N+](=O)[O-] ?
RORg inh: 10µM*; Giardia killer: 1; ERG-DNA inh: 1%; Integrin act MD: -37%; Gal4-VP16 FLuc: inconclusive

What do the screens show for `CSCC[C@H](N)C(=O)N[C@@H](C)C(=O)NCC(=O)N[C@@H](CCCN=C(N)N)C(=O)N[C@@H](CO)C(=O)NCC(=O)N[C@@H](CC(=O)O)C(=O)N[C@@H](CO)C(=O)N[C@@H](CC(=O)O)C(=O)N[C@@H](CCC(=O)O)C(=O)N[C@@H](CC(=O)O)C(=O)N[C@@H](CC(C)C)C(=O)N[C@@H](CC(C)C)C(=O)N[C@@H](CCCCN)C(=O)N[C@@H](C)C(=O)N[C@H](C(=O)O)C(C)C`?
RORg inh: 0%; Gal4-VP16 FLuc: -1%

From PubChem BioAssay
